SMILES strings stand for the structures.

In assay [1] the target is Rho-associated protein kinase 1 (Homo sapiens) (UniProt Q13464). As to conditions: at 1 µM.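 Note: reported values are mean percent inhibition of ROCK1.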
Assay [2] deals with Rho-associated protein kinase 2 (Homo sapiens) (UniProt O75116). As to conditions: at 0.1 µM.
Assay [3] has the same target. As to conditions: at 1 µM.
Assay [4] has as its target Ribosomal protein S6 kinase alpha-1 (Homo sapiens) (UniProt Q15418). The following applies: at 0.1 µM.
The target is the same in assay [5]. As to conditions: at 1 µM.
Assay [6] has as its target Ribosomal protein S6 kinase alpha-3 (Homo sapiens) (UniProt P51812). As to conditions: at 0.1 µM.
Assay [7] shares this target. The following applies: at 1 µM.
The target of assay [8] is Ribosomal protein S6 kinase alpha-2 (Homo sapiens) (UniProt Q15349). As to conditions: at 0.1 µM.
The target is the same in assay [9]. As to conditions: at 1 µM.
Assay [10] has as its target Ribosomal protein S6 kinase alpha-6 (Homo sapiens) (UniProt Q9UK32). The following applies: at 0.1 µM.
Assay [11] has the same target. As to conditions: at 1 µM.
In assay [12] the target is T1, Serine/threonine-protein kinase Sgk1 (Homo sapiens) (UniProt O00141).
T1 sequence (whole entry): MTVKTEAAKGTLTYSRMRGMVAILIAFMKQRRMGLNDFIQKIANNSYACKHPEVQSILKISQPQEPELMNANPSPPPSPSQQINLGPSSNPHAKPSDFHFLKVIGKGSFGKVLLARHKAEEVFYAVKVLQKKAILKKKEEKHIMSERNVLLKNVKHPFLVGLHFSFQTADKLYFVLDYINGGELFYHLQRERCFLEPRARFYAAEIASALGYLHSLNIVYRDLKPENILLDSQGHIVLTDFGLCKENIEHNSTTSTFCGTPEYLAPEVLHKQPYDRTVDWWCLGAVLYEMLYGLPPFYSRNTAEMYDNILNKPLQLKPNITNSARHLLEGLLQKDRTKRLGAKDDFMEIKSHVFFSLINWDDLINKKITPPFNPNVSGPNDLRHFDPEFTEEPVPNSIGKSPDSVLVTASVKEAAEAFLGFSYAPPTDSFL
The following applies: at 0.1 µM.

Assay [13] has as its target T1, Serine/threonine-protein kinase Sgk1 (Homo sapiens). As to conditions: at 1 µM.
Assay [14] addresses T2, Serine/threonine-protein kinase Sgk2 (Homo sapiens) (UniProt Q9HBY8).
T2 sequence (whole entry): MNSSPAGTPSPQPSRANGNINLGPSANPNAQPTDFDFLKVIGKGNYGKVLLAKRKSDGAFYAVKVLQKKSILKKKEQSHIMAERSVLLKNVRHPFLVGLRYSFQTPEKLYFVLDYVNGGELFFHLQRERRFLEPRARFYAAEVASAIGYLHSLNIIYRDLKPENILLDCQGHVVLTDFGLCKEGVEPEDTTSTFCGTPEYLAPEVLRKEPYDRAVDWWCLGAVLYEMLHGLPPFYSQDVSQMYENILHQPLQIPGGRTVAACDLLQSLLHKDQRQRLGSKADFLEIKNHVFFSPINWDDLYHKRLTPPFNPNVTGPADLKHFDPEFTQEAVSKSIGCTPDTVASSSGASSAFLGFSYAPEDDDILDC
As to conditions: at 0.1 µM.

Assay [15] addresses T2, Serine/threonine-protein kinase Sgk2 (Homo sapiens). The following applies: at 1 µM.
The target of assay [16] is T3, Serine/threonine-protein kinase Sgk3 (Homo sapiens) (UniProt Q96BR1).
T3 sequence (whole entry): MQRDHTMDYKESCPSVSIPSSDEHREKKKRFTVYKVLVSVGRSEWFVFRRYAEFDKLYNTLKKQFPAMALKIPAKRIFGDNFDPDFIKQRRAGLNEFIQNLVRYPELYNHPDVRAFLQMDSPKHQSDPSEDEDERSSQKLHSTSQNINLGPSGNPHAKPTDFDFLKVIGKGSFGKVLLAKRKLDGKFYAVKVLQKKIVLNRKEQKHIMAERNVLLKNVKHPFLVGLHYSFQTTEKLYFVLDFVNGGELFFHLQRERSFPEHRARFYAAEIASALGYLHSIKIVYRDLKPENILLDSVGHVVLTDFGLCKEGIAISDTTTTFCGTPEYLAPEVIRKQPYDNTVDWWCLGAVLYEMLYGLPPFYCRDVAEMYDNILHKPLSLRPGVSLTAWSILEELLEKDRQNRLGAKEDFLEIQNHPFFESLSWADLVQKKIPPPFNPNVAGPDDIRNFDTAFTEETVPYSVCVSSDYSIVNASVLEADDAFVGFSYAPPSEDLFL
As to conditions: at 0.1 µM.

The target in assay [17] is T3, Serine/threonine-protein kinase Sgk3 (Homo sapiens). As to conditions: at 1 µM.
Assay [18] has as its target 5'-AMP-activated protein kinase catalytic subunit alpha-1 (Homo sapiens) (UniProt Q13131). The following applies: at 0.1 µM.
For assay [19] the target is unchanged. The following applies: at 1 µM.
In assay [20] the target is 5'-AMP-activated protein kinase catalytic subunit alpha-2 (Homo sapiens) (UniProt P54646). The following applies: at 0.1 µM.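 Note: mean inhibition measured on the AMPK complex of alpha2, beta1 and gamma1 subunits.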
Sequence of 5'-AMP-activated protein kinase catalytic subunit alpha-2 (Homo sapiens) (P54646 whole entry, looked up): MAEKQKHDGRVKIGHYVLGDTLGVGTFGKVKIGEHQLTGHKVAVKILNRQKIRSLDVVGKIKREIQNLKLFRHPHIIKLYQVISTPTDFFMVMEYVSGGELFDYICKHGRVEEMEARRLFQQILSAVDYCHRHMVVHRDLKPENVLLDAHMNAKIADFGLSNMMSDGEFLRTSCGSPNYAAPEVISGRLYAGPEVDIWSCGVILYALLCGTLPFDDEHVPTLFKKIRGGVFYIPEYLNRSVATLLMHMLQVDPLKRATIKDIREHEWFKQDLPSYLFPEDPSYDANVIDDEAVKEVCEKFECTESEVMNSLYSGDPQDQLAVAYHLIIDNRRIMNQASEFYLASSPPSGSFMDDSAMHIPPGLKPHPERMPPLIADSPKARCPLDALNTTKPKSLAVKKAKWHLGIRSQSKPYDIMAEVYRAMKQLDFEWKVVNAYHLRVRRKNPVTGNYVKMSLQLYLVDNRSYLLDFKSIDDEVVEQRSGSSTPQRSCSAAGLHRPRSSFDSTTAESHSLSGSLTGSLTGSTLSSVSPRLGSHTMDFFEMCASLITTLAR

Sequence of Ribosomal protein S6 kinase alpha-6 (Homo sapiens) (Q9UK32 whole entry): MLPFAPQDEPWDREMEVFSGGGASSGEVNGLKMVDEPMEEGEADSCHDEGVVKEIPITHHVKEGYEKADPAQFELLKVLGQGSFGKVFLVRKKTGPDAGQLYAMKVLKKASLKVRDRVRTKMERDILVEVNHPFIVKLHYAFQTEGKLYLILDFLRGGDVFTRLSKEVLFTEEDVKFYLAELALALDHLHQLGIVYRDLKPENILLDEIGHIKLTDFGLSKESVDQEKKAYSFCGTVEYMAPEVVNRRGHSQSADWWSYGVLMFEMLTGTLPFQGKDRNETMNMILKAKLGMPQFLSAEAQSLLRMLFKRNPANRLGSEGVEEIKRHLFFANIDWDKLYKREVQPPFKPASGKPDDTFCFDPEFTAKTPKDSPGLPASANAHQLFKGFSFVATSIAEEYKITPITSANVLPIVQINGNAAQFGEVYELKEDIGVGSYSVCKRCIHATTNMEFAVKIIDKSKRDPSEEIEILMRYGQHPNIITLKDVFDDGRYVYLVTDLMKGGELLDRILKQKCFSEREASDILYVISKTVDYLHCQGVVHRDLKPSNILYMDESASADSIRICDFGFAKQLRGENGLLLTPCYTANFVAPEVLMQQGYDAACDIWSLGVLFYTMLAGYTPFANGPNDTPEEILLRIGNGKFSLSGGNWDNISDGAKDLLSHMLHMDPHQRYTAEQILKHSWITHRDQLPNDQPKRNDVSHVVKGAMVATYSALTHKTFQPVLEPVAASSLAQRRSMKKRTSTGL
Sequence of Rho-associated protein kinase 1 (Homo sapiens) (Q13464 2-1354 limits assumed): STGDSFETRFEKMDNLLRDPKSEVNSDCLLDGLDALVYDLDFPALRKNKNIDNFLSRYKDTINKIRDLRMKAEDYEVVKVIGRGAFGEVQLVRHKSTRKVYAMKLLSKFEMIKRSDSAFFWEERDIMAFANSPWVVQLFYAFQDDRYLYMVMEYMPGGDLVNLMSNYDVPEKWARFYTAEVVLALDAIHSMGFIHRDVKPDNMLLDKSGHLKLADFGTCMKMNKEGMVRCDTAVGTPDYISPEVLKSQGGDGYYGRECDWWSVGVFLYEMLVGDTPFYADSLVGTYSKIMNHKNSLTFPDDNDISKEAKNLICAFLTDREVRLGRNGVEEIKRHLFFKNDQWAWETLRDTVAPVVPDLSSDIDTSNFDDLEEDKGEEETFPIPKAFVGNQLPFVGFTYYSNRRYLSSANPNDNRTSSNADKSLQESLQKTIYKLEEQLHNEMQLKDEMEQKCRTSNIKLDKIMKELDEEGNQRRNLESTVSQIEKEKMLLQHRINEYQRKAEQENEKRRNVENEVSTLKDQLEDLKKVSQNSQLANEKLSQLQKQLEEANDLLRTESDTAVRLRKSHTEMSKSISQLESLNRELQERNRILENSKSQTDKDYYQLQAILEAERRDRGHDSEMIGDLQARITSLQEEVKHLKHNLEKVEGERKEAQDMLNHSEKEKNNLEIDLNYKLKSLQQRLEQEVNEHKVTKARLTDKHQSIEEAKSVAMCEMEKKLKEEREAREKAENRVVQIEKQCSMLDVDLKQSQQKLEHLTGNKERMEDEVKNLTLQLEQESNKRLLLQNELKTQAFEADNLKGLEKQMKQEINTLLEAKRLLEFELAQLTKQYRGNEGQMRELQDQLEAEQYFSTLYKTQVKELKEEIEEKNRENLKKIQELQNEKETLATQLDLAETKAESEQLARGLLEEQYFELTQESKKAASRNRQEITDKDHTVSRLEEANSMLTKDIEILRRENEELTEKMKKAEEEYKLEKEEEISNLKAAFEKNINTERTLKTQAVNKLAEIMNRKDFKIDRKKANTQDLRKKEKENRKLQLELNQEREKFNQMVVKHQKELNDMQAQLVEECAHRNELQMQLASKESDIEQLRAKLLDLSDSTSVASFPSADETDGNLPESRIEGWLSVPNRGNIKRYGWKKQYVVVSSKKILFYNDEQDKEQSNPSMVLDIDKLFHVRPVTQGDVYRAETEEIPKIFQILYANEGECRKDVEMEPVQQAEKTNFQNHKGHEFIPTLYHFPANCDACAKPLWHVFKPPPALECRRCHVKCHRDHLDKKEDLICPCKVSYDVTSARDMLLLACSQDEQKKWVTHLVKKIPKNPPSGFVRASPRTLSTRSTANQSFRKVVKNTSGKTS
Sequence of Rho-associated protein kinase 2 (Homo sapiens) (O75116 whole entry, looked up): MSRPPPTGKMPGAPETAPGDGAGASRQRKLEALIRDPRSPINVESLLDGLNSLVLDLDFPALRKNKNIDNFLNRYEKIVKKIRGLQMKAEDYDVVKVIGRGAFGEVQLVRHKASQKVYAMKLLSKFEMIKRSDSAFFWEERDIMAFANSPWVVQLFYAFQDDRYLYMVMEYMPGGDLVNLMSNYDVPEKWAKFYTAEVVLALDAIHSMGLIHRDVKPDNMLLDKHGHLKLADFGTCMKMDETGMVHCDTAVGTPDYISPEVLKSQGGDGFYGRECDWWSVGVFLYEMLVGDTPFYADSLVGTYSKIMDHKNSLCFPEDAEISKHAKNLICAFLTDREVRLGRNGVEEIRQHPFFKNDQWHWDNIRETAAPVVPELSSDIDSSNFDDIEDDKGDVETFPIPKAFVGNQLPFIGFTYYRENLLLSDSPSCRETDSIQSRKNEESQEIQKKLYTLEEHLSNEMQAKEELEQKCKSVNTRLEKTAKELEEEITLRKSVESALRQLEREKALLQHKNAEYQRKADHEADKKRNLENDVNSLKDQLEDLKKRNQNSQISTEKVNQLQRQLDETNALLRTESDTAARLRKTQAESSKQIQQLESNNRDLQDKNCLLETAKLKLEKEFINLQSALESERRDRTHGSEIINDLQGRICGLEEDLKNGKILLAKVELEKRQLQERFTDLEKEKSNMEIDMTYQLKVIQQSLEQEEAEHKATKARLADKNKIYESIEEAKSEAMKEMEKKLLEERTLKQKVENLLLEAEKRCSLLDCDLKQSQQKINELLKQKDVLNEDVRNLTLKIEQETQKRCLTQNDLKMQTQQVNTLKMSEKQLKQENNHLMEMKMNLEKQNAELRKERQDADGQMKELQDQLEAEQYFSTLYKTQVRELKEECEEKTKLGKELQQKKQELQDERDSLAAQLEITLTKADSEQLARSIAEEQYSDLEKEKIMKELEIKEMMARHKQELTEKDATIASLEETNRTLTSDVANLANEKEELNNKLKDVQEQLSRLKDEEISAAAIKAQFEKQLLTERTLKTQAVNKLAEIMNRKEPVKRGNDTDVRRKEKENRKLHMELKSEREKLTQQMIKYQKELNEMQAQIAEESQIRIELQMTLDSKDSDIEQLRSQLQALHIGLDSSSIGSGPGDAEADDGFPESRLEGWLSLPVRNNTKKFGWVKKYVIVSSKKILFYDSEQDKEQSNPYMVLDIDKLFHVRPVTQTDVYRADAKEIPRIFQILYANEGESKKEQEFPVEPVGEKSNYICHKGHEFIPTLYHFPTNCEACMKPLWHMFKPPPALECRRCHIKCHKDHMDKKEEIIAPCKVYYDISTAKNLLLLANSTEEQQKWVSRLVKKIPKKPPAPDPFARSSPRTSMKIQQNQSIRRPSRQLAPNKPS
Sequence of 5'-AMP-activated protein kinase catalytic subunit alpha-1 (Homo sapiens) (Q13131 whole entry, looked up): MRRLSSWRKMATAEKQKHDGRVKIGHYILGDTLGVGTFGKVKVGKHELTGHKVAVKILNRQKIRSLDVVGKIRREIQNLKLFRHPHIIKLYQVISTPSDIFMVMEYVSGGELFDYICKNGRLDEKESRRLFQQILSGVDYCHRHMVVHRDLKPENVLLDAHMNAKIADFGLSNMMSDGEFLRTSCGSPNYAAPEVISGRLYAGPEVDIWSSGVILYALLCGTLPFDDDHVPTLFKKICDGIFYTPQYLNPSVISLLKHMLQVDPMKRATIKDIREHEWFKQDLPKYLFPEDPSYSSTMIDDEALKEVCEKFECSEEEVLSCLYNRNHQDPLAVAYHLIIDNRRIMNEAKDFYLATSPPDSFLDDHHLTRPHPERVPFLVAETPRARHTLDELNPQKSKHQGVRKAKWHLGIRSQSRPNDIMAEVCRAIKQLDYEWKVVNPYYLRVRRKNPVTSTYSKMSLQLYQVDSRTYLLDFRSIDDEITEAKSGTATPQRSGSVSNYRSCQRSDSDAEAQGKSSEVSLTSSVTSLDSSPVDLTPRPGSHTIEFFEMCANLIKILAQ

For `O=C(Nc1n[nH]c2cc(-c3ccccc3)ccc12)C1CC1`, the inhibition (commonly the change of the read-out against control, counted positive when it falls) in assay [1] is 1.05%; in assay [2], 2.59%; in assay [3], 0.78%; in [4], 0.84%; in assay [5], 1.81%; in assay [6] it was 1.2%. The inhibition was determined as 0.07% in assay [7]; 3.06% in [8]; 3.36% in assay [9]; 3% in [10]; 3.11% in assay [11]; 2.86% in assay [12]. In addition, the inhibition in assay [13] is 5.38%; in assay [14] it was 1.79%; in [15], 1.73%; in assay [16] it was 4.57%; in [17], 3.95%; in assay [18], 3.49%. The inhibition worked out at 4.22% in [19] and 4.21% in [20].

As to `COc1ccc(-c2ccc3c(NC(=O)C4CC4)n[nH]c3n2)cc1`, the inhibition is -0.75% in assay [1]; 1.6% in [2]; 3.71% in assay [3]; 0.22% in assay [4]; 2.59% in [5]; 1.62% in assay [6]. The inhibition was 3% in assay [7]; 1.1% in assay [8]; 1.69% in assay [9]; 0.83% in assay [10]; 0.85% in assay [11]; 1.6% in assay [12]. The inhibition stood at 6% in [13]; 1.24% in assay [14]; 3.76% in [15]; 2.58% in assay [16]; 3.92% in assay [17]; 1.15% in assay [18]. Further, the inhibition was 2.02% in assay [19] and 0.53% in assay [20].

Regarding `C/C(Nc1ccc(S(N)(=O)=O)cc1)=C1/C(=O)Nc2ccccc21`, the inhibition in assay [1] turned out to be 5.13%; in assay [2], 2.95%; in assay [3], 9.54%; in assay [4], 1.62%; in assay [5], 14.5%; in assay [6] it was 1.49%. For the same compound, the inhibition in [7] was 14.6%; in assay [8], 2.22%; in assay [9], 23.4%; in assay [10], 2.94%; in [11] it was 20.7%; in assay [12], 5.32%. Further, the inhibition in assay [13] amounted to 18.4%; in assay [14], 1.82%; in assay [15] it was 2.83%; in [16] it was 0.76%; in [17], 2.1%; in [18] it was 1.16%. Further, the values for the inhibition in assay [19] and in assay [20] were 9.79% and 3.01%, respectively.

`CCc1nccc2c1nc(-c1nonc1N)n2CC`: the inhibition in assay [1] came to 11.5%; in [2], 1.91%; in assay [3] it was 17%; in [4], 5.37%; in [5], 35.2%; in assay [6], 2.22%. In addition, the inhibition was 15.6% in assay [7]; 3.79% in assay [8]; 26.9% in [9]; -0.93% in [10]; 0.92% in assay [11]; 0.21% in assay [12]. In addition, the inhibition in assay [13] is 3.23%; in assay [14] it was 0.23%; in assay [15], 9.51%; in [16] it was 2.62%; in assay [17], 7.73%; in [18], 1%. The results for the inhibition in assay [19] and in assay [20] were -1.23% and -1.43%, respectively.

Consider `NS(=O)(=O)c1ccc(N/N=C2\C(=O)Nc3ccc(C(=O)NCCCn4ccnc4)cc32)cc1`, for which the inhibition was found to be 8.77% in assay [1]; 5.67% in [2]; 25.4% in [3]; 2.58% in [4]; 7.85% in assay [5]; 2.08% in assay [6]. For the same compound, the inhibition in assay [7] turned out to be 9.61%; in [8], 3.97%; in assay [9], 12.8%; in assay [10], 3.05%; in [11], 13%; in assay [12] it was 5.02%. Further, the inhibition in [13] worked out at 14.6%; in [14] it was 2.07%; in [15], 7.54%; in assay [16] it was 3.25%; in [17] it was 6.44%; in assay [18], 18%. For the same compound, the results for the inhibition in assay [19] and in assay [20] were 64.4% and 5.78%, respectively.

Turning to `Cc1ccc(C(=O)NC(C)C)cc1-c1ccc(C(=O)NCC2CC2)cc1`, the inhibition in [1] was -0.1%; in assay [2], -1.71%; in assay [3], -1.76%; in [4], 1.38%; in [5], -0.32%; in [6] it was 1.65%. In addition, the inhibition is 1.68% in assay [7]; -0.25% in [8]; 0.47% in [9]; -0.44% in [10]; 0.59% in [11]; 0.01% in [12]. Also, the inhibition in assay [13] is -0.09%; in [14] it was -3.55%; in assay [15], -7.09%; in [16], -5.05%; in assay [17] it was -2.17%; in [18], -1.19%. The inhibition in assay [19] is -1.42%; in [20] it was -0.98%.

Take `NCc1ccc(-n2c(-c3nonc3N)nc3cnccc32)cc1`: the inhibition is 90.5% in [1]; 82.9% in [2]; 92.9% in [3]; 56.2% in [4]; 87.9% in assay [5]; 43.4% in [6]. The inhibition worked out at 81.4% in assay [7]; 55.5% in assay [8]; 91.4% in assay [9]; 10% in assay [10]; 36.2% in assay [11]; 5.32% in [12]. In addition, the inhibition in assay [13] stood at 11.7%; in assay [14], 5.18%; in [15] it was 17.3%; in [16] it was 3.68%; in [17] it was 28.2%; in assay [18], 5.3%. The inhibition in assay [19] came to 7.27%; in assay [20], 6.07%.

Take `NC(=O)c1cc(-c2ccc(F)cc2)cc(-c2ccncc2)c1N`: the inhibition came out at 1.76% in assay [1]; 2.33% in [2]; 6.23% in assay [3]; 1.16% in [4]; 2.59% in assay [5]; 0.17% in [6]. Further, the inhibition in assay [7] is 1.79%; in assay [8], 1.82%; in assay [9], 2.97%; in assay [10], 0.55%; in assay [11] it was 0.89%; in [12], 3.79%. For the same compound, the inhibition in assay [13] was 4.51%; in [14], 1.44%; in assay [15] it was 2.58%; in [16] it was 3.22%; in assay [17], 5.96%; in [18], 2.78%. Further, the inhibition in [19] is 2.57%; in assay [20] it was 2.54%.

The values above are taken from ChEMBL document CHEMBL1961873, “Compounds: GSK PKIS; Assays: Nanosyn kinase panel” (2012).
